The results in this text go back to PubChem BioAssay AID492948 (National Center for Advancing Translational Sciences (NCATS), 2010).

Inconclusive results are not listed. Active and inactive are the calls of the source. The call rests on the fitted dose curve; in most records, active means well fitted activation curve with a large enough effect; inconclusive means small, poorly fitted or top-dose-only effect; inactive means no such curve, though single readings can be large or run the other way.
Potency means the concentration at half of the fitted maximal effect.

This assay is described as follows: qHTS Assay for Agonists of the Relaxin Receptor RXFP1: V1B Hit Validation.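 Further: counter-screen in HEK293 cells expressing V1B rather than RXFP1 for selectivity; nearly all actives have a fitted effect of over 65% in size.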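 On activation: cAMP accumulation with PDE4 inhibitor Ro 20-1724 present during compound exposure.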 The following applies: HEK293 V1B cells, cAMP TR-FRET, 30 min; series mostly up to 115 µM. The source says: NIH Chemical Genomics Center [NCGC]
NIH Molecular Libraries Probe Production Centers Network [MLPCN]
Assay Submitter (PI): Alexander Agoulnik
The relaxin hormone is involved in the variety of biological functions in normal tissues and diseases. The role of relaxin is well-established in female reproduction and parturition, mammary gland and endometrial development, maintenance of myometrial quiescence during pregnancy. Relaxin signaling through its G protein-coupled receptor (GPCR) RXFP1 results in ECM remodeling through regulation of collagen deposition, cell invasiveness, proliferation and overall tissue homeostasis. […] Recombinant human relaxin (rhRlx) is currently being tested in clinical trials as a protective agent in congestive heart failure, in treating severe preeclampsia, and as an anti-fibrotic agent in systemic sclerosis.
Upon relaxin binding RXFP1 activation leads to the activation of adenylate cyclase (AC) via Gs. cAMP will activate PKA, which phosphorylates many signaling proteins. Thus, detection of cAMP increase is an easy and reliable indication of relaxin receptor activation. To screen for agonists of the relaxin receptor, a HEK293T cell line stably transfected with RXFP1 was used. RXFP1 activation was assayed by changes in cAMP levels as detected with a time-resolved fluorescence energy transfer (TR-FRET) cAMP detection kit.
This assay measures activation of a cell expressing […], another GPCR targeted by relaxin, to determine the selectivity of compounds for RXFP1.
NCGC Assay Protocol Summary:
This is a cell-based assay for cAMP second messenger response to screen for agonists of the RXFP2 receptor. The assay was conducted in the presence of a PDE4 inhibitor (Ro 20174). The cells were lysed and the cAMP levels were measured with a TR-FRET cAMP kit. Presence of cAMP in the cell lysate disrupts binding between the cryptate-labeled anti-cAMP and d2-labeled cAMP pair, leading to a decrease in the TR-FRET signal. Data were normalized to the controls for basal activity (buffer only) and 100% activity (29 nM porcine relaxin). The EC50 values were determined from concentration-response data modeled with the standard Hill equation
1536-well assay protocol for the HEK293 V1B cAMP assay:
(1) Add 3 ul HEK293 RXFP2 cell culture. 2000 cells/well in DMEM/F12, 10% FBS, 1x Pen/Strep (dispensed offline with MultiDrop Combi).
(3) Add 23 nl compounds in DMSO solution. Final concentration was 0.5 - 58 uM.
(4) Incubate 30 min at 37C, 5% CO2.
(5) Add 1 ul cAMP-d2 in lysis buffer (HTRF cAMP HiRange kit, CisBio).
(6) Add 1 ul anti-cAMP antibody-cryptate in lysis buffer (HTRF cAMP HiRange kit, CisBio).
(7) Incubate 30 min at room temperature.
(6) Detect the assay plate in a ViewLux plate reader (PerkinElmer) with Ex=320 nm, Em1=615 nm and Em2=665 nm.
Keywords: relaxin, RXFP1, RXFP2, G-protein coupled receptor, cAMP, agonist, high throughput screening, MLSMR, MLSCN, NIH Roadmap, qHTS and NCGC
On the technique in general: qHTS replaces the single test concentration by a dilution series.
On to `O=C1OCc2cc(N=Nc3c(O)[nH]c(=O)[nH]c3=O)ccc21`, for which the Potency is 15.4 µM (active). As for `Nc1ncc2[nH]cnc2n1`, the Potency was 24.5 µM (active). On to `O=c1[nH]c(O)c(N=Nc2ccc([N+](=O)[O-])cc2)c(=O)[nH]1`, for which the Potency is 17.3 µM (active). As for `Cn1c(O)c(N=Nc2cccc(S(=O)(=O)N3CCOCC3)c2)c(=O)n(C)c1=O`, the figure is 13.8 µM (active); as for `CCC(Oc1cc(Cl)ccc1Cl)C(=O)N1CCC2(CC1)OCCO2` (configuration not stated), “inactive”. As for `O=C(O)c1sc2cc(Cl)ccc2c1Cl`, the figure is 19.4 µM (active); as for `CCNC(=O)[C@H]1O[C@@H](n2cnc3c(N)ncnc32)[C@H](O)[C@@H]1O`, 1.94 µM (active).
